Source: ChEMBL document CHEMBL1201862, “PubChem BioAssay data set” (2004)
Among all 410,000 compounds or so, about 5,100 (1.2%) were called active. Inconclusive results (about 8%) are left out. The calls are words filed in the database; no cut-off is given here. The entries come from a sample that favours actives as a whole.

Assay: High Throughput Screening for Foot and Mouth Disease Virus Antivirals.
Type: functional
Details: read-out: Potency

SMILES | AC50
CN(C)CCNC(=O)C1CCN(Cc2cc3ccccc3n2Cc2ccccc2)CC1 | 398 µM (active)
